# Legend:
# [1] = target: T1, Tyrosine-protein kinase ITK/TSK (Homo sapiens) (UniProt Q08881); details: at 1 µM;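 also: values are mean percent inhibition of ITK from the GSK PKIS screen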
# T1 sequence (whole entry): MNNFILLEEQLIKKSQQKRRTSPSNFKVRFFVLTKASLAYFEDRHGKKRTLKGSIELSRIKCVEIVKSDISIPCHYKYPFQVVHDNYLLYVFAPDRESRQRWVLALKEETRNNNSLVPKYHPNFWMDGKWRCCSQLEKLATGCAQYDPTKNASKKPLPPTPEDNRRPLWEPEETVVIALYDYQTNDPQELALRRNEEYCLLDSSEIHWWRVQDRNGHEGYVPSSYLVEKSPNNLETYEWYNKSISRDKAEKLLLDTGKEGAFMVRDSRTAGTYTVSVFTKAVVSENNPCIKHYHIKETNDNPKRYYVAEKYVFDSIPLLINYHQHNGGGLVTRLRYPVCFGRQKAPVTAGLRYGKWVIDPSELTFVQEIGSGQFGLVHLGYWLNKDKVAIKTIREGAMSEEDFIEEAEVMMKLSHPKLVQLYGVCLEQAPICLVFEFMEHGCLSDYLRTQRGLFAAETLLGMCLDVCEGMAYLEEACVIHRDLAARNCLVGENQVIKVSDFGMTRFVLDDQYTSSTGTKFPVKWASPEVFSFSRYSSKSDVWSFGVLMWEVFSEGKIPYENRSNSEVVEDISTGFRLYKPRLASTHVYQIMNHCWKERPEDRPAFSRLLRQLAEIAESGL
# [2] = target: Tyrosine-protein kinase JAK1 (Homo sapiens) (UniProt P23458); details: at 0.1 µM
# [3] = target: Tyrosine-protein kinase JAK1 (Homo sapiens) (UniProt P23458); details: at 1 µM
# [4] = target: Tyrosine-protein kinase JAK2 (Homo sapiens) (UniProt O60674); details: at 0.1 µM
# [5] = target: Tyrosine-protein kinase JAK2 (Homo sapiens) (UniProt O60674); details: at 1 µM
# [6] = target: T2, Tyrosine-protein kinase JAK3 (Homo sapiens) (UniProt P52333); details: at 0.1 µM
# T2 sequence (whole entry): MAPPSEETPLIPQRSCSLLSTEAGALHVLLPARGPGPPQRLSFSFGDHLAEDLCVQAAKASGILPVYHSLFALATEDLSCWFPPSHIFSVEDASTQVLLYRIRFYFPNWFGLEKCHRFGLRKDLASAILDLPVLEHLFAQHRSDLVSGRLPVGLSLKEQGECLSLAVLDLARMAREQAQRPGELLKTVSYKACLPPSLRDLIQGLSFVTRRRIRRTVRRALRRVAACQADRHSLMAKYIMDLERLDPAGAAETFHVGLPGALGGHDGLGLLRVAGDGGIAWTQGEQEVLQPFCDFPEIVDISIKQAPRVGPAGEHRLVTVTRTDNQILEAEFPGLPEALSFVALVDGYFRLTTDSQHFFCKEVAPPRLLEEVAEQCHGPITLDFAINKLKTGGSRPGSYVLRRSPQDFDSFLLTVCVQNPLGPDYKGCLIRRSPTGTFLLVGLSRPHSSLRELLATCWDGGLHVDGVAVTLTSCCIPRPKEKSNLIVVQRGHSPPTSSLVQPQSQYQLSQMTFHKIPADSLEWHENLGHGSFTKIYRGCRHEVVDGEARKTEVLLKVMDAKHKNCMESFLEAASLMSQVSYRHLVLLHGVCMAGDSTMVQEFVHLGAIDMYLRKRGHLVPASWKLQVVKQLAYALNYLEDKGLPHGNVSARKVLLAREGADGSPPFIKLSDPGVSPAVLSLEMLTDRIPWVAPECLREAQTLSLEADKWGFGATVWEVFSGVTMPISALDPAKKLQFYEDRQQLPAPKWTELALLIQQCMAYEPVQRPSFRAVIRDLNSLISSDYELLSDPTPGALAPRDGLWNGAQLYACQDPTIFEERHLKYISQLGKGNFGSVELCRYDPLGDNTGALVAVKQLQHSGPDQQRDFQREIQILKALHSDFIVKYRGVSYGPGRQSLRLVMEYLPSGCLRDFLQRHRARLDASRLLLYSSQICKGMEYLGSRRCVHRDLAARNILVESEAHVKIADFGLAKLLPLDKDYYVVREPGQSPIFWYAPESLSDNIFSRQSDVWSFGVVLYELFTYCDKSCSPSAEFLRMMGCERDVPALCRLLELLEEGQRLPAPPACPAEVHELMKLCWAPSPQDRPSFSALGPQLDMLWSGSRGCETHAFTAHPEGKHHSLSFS
# [7] = target: T2, Tyrosine-protein kinase JAK3 (Homo sapiens); details: at 1 µM
# [8] = target: Vascular endothelial growth factor receptor 2 (Homo sapiens) (UniProt P35968); details: at 0.1 µM
# [9] = target: Vascular endothelial growth factor receptor 2 (Homo sapiens) (UniProt P35968); details: at 1 µM
# [10] = target: Mast/stem cell growth factor receptor Kit (Homo sapiens) (UniProt P10721); details: at 0.1 µM
# [11] = target: Mast/stem cell growth factor receptor Kit (Homo sapiens) (UniProt P10721); details: at 1 µM
# [12] = system: Mast/stem cell growth factor receptor Kit (Homo sapiens), P10721 [D816V]; details: at 0.1 µM
# [13] = system: Mast/stem cell growth factor receptor Kit (Homo sapiens), P10721 [D816V]; details: at 1 µM
# [14] = system: Mast/stem cell growth factor receptor Kit (Homo sapiens), P10721 [T670I]; details: at 0.1 µM
# [15] = system: Mast/stem cell growth factor receptor Kit (Homo sapiens), P10721 [T670I]; details: at 1 µM
# [16] = system: Mast/stem cell growth factor receptor Kit (Homo sapiens), P10721 [V560G]; details: at 0.1 µM
# [17] = system: Mast/stem cell growth factor receptor Kit (Homo sapiens), P10721 [V560G]; details: at 1 µM
# [18] = target: Tyrosine-protein kinase Lck (Homo sapiens) (UniProt P06239); details: at 0.1 µM
# [19] = target: Tyrosine-protein kinase Lck (Homo sapiens) (UniProt P06239); details: at 1 µM
# [20] = target: Leukocyte tyrosine kinase receptor (Homo sapiens) (UniProt P29376); details: at 0.1 µM
# Chain of Leukocyte tyrosine kinase receptor (Homo sapiens) (P29376 whole entry): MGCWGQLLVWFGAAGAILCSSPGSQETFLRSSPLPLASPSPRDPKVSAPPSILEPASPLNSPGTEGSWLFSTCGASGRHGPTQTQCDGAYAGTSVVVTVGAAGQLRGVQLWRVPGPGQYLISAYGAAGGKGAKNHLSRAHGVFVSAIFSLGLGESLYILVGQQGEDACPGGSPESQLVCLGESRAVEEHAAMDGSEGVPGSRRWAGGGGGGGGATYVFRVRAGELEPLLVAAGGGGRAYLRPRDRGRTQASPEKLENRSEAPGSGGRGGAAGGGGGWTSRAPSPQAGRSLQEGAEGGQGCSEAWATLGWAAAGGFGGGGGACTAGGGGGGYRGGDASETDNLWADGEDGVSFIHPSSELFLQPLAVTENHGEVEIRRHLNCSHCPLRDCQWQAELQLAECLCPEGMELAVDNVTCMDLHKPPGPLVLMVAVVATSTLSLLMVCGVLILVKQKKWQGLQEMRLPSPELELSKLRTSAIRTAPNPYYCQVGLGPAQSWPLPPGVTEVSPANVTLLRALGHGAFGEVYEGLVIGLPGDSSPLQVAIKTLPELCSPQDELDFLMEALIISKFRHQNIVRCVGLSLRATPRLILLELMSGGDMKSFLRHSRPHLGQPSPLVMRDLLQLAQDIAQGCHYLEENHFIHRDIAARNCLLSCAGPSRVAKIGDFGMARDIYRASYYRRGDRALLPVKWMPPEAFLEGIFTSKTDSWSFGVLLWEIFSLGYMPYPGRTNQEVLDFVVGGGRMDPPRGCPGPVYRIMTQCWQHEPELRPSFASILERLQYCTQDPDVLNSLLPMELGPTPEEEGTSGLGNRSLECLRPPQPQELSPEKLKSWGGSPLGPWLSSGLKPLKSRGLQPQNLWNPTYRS
# Chain of Tyrosine-protein kinase JAK2 (Homo sapiens) (O60674 whole entry): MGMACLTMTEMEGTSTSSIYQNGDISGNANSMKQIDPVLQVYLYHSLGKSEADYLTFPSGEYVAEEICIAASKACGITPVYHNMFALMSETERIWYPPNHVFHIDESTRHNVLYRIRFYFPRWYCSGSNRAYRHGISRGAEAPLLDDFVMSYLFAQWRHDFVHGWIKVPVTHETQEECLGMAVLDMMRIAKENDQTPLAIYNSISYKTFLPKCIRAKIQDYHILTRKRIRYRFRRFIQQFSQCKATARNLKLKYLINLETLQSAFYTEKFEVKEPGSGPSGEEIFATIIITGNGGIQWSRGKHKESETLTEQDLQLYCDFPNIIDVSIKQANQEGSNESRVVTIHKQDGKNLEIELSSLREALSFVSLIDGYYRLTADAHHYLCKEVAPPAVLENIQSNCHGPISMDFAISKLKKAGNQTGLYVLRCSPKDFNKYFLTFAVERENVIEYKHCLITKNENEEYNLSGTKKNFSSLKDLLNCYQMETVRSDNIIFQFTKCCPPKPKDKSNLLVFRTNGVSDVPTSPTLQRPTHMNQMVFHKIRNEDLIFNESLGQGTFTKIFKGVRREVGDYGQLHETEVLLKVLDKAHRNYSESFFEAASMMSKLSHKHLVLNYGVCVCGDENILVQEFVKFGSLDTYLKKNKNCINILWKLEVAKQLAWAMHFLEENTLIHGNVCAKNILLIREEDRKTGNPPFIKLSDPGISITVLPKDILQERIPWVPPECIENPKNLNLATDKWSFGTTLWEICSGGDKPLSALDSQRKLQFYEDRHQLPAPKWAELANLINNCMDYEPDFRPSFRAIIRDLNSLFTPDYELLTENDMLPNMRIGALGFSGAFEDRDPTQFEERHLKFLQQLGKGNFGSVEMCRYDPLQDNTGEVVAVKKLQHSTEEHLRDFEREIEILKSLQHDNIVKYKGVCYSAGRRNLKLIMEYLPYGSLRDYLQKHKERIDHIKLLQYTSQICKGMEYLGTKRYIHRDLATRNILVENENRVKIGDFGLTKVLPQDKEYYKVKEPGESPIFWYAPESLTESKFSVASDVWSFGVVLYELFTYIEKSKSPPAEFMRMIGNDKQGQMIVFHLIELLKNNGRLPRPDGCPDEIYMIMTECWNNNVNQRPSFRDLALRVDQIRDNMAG
# Chain of Tyrosine-protein kinase Lck (Homo sapiens) (P06239 2-509 limits assumed): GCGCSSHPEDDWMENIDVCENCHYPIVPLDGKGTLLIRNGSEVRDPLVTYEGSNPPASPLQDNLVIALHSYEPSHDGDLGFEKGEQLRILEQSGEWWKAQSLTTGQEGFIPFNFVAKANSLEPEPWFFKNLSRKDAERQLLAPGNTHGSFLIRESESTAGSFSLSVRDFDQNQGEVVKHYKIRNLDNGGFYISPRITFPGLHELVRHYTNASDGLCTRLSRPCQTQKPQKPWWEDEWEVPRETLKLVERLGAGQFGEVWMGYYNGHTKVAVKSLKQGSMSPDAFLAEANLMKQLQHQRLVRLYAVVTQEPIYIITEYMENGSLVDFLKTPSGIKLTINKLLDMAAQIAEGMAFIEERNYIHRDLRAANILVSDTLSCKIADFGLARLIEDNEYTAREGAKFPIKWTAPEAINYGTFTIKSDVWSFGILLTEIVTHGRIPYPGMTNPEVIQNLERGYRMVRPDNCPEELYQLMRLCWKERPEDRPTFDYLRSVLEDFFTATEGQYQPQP
# Chain of Vascular endothelial growth factor receptor 2 (Homo sapiens) (P35968 whole entry): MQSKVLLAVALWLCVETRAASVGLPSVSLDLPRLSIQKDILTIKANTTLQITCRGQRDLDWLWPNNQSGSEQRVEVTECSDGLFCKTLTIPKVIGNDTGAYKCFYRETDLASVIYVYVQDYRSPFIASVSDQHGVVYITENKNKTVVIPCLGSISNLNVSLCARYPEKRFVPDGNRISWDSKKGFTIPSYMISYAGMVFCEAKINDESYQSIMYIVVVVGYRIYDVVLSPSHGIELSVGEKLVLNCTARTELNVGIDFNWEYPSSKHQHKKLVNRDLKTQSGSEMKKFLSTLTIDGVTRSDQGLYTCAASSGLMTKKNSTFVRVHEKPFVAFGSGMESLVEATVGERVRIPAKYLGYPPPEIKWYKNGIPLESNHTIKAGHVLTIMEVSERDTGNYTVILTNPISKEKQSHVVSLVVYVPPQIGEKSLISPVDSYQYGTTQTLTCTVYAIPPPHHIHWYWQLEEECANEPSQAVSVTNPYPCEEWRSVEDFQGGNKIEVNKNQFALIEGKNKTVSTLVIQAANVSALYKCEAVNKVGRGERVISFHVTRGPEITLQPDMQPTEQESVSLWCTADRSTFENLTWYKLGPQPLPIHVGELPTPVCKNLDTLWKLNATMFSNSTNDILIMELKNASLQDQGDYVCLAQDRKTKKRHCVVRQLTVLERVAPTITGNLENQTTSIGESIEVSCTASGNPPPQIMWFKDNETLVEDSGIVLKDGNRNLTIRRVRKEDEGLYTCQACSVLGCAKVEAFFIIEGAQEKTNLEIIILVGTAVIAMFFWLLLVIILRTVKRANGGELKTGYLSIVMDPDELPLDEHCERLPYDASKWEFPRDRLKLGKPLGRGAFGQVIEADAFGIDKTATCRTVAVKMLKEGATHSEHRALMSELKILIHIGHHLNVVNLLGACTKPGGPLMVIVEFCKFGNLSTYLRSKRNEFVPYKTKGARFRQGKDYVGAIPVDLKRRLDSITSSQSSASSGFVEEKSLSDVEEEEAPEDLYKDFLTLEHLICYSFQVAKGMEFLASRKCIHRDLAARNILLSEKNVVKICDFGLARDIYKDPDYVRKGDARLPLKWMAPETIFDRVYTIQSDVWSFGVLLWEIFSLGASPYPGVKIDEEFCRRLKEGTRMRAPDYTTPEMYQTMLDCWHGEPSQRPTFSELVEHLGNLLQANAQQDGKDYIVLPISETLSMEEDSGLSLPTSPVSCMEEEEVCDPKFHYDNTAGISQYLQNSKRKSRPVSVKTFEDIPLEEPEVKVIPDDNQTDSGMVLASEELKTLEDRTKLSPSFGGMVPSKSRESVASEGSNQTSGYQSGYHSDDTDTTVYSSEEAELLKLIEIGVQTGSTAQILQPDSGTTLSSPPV
# Chain of Mast/stem cell growth factor receptor Kit (Homo sapiens) (P10721 whole entry): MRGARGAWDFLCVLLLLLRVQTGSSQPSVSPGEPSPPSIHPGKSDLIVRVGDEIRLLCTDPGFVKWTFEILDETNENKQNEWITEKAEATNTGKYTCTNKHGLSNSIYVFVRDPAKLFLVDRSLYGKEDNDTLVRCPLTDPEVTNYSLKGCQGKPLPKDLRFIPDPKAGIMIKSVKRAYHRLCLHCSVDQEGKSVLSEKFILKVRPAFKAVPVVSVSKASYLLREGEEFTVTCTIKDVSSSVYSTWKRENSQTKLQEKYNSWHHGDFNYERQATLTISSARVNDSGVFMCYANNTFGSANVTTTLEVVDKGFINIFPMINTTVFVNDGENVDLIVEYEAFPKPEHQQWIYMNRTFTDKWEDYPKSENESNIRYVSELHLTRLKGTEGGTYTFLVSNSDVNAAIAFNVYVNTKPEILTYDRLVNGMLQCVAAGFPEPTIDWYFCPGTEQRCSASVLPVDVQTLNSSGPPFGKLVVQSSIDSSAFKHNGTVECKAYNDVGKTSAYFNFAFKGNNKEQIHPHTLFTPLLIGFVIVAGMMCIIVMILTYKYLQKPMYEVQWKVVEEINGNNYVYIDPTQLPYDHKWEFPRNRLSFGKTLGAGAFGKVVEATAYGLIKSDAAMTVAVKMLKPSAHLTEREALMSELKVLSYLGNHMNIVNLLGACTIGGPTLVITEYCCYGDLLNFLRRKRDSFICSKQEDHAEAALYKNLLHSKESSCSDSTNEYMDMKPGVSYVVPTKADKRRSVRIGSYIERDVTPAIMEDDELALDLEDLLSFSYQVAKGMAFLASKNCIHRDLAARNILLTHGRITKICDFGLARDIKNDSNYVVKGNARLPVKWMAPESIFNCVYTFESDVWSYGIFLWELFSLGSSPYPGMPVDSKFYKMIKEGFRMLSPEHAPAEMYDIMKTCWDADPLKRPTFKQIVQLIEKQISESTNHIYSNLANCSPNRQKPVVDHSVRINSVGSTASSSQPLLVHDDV
# Chain of Mast/stem cell growth factor receptor Kit (Homo sapiens), P10721 [V560G] (P10721 whole entry V560G): as the sequence (P10721 whole entry) above, with V560G counted along it
# Chain of Mast/stem cell growth factor receptor Kit (Homo sapiens), P10721 [T670I] (P10721 whole entry T670I): as the sequence (P10721 whole entry) above, with T670I counted along it
# Chain of Mast/stem cell growth factor receptor Kit (Homo sapiens), P10721 [D816V] (P10721 whole entry D816V): as the sequence (P10721 whole entry) above, with D816V counted along it
SMILES,inhibition [1] [%],inhibition [2] [%],inhibition [3] [%],inhibition [4] [%],inhibition [5] [%],inhibition [6] [%],inhibition [7] [%],inhibition [8] [%],inhibition [9] [%],inhibition [10] [%],inhibition [11] [%],inhibition [12] [%],inhibition [13] [%],inhibition [14] [%],inhibition [15] [%],inhibition [16] [%],inhibition [17] [%],inhibition [18] [%],inhibition [19] [%],inhibition [20] [%]
COc1cc(Nc2ncc3c(C)nc(-c4cccc(Oc5ccccc5)c4)n3n2)cc(OC)c1OC,2.18,1.98,-5.12,0.96,2.54,0.02,1.74,2.28,3.61,3.09,18.8,2.25,0.81,0.81,-0.67,-2.03,1.13,1.24,5.01,3.21
COc1cc(Nc2ncc(-c3ccccc3)o2)cc(OC)c1OC,2.92,-8.6,-0.54,-0.76,5.24,-0.1,12.7,7.23,48,85.4,98.7,0.53,0.05,69.3,94.8,22.2,80.4,2.17,25,0.26
CN(C)CCOc1ccc(-c2cc(-c3ccc4c(c3)CCC4=NO)c(-c3ccncc3)o2)cc1,0.28,1.5,0.68,0.4,-1.64,-0.61,1.8,-0.68,0.23,-2.06,1.55,-1.77,-0.88,0.11,0.36,1.5,3.34,2.65,24.9,-0.5
O=C(Nc1n[nH]c2nc(-c3ccc(O)cc3)c(Br)cc12)C1CC1,3.5,15.5,55,3.57,28.4,11.9,62.2,36.2,71.6,17.5,63.1,9.03,10.1,3.13,4.94,2.07,10.8,6.75,22.2,62.8
NC(=O)c1cc(-c2ccncc2)cc(-c2ccccc2)c1N,1.74,6.03,4.31,2.14,1.86,-1.25,-1.1,3.91,10.7,23,75.5,6.4,6.94,3.99,4.83,2.91,25.1,7.95,41.6,5.44
Fc1ccc(-c2ncn(C3CCNCC3)c2-c2ccnc(Oc3ccc(F)c(F)c3)n2)cc1,-2.62,3.04,7.49,1.1,0.69,-5.49,-1.81,6.78,11.5,1.92,5.24,5.58,2.5,1.57,1.83,-1.36,0.87,-1.59,-1.94,2.84
NCc1ccc(-n2c(-c3nonc3N)nc3cnccc32)cc1,2.4,4.99,5.42,1.95,2.09,-0.04,1.57,10.5,22.8,5.81,10.8,4.7,2.04,4.14,5.42,-2.06,2.07,3.81,4.5,5.22
Cc1ccc(NC(=O)c2ccoc2)cc1-c1ccc(C(=O)NCC2CC2)cc1,1.05,1,2.95,0,-1.25,-1.84,-0.47,15.3,62,1.57,0.22,3.87,3.1,1.06,1.82,0.04,-1.21,2.02,3.87,2.79
CNC(=O)c1cncc(/C=C/c2c(C)cccc2C)c1,-3.29,0.62,-1.32,2.87,2.41,-3.28,-0.59,3.77,3.51,10.7,51.7,1.76,0.69,-0.72,-0.77,3.1,17.2,3.11,30,-1.27
COc1cc(Nc2ncc3c(C)nc(-c4cccc(C(F)(F)F)c4)n3n2)cc(OC)c1OC,13.5,3.02,8.95,1.27,11.1,-0.52,4.91,4.26,8.61,11.1,44.8,4.72,5.97,1.57,7.22,-0.27,7.67,3.24,20.1,4.18
NS(=O)(=O)c1ccc(Nc2cc(-c3ccc(O)c(F)c3)n[nH]2)cc1,12.4,-7.43,6.94,-0.13,-0.37,0.11,8.25,4.49,35.3,20.9,86.4,-3.97,-1.47,-0.5,20.2,8.78,55.9,-0.68,7.91,-0.58
COc1cccc(/C=N/Nc2ncnc3c2cnn3-c2cccc(OC)c2)c1,0.34,1.61,4.23,3.55,5.22,-1.99,-2.7,5.88,11.2,6.67,6.76,2.28,4.96,1.91,4.1,3.55,0.61,2.18,8.97,5
CN(c1ccc(NC(=O)Nc2c(Cl)cccc2Cl)cc1)c1ccnc(Nc2cccc(CS(C)(=O)=O)c2)n1,71.1,8.34,19.7,2.35,20.7,0.53,2.77,24.6,56.3,88.5,95.9,-0.59,2.33,12.3,35.9,71.3,81.5,45.5,61.2,0.54

# Source: ChEMBL document CHEMBL1961873, “Compounds: GSK PKIS; Assays: Nanosyn kinase panel” (2012)
